For seven molecules, outcome and AC50 results are on record in PubChem BioAssay (EPA / NIEHS).

Read-out in assay [1]: Monocyte Chemoattractant Protein-1 (MCP1), CCL2 (gene 6347)
Put plainly: BSK_LPS_MCP1: BioMAP Diversity Plus: LPS Assay for Monocyte Chemoattractant Protein-1 (MCP1) Biomarker Activity (AID 2283081). Conditions: primary human HUVEC with PBMC; actives raise or lower the signal. The procedure, abridged: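 Secreted MCP-1 read by ELISA at 24 h post-dosing in an LPS-activated co-culture of endothelial cells with peripheral blood mononuclear cells. Fits run in both directions, DMSO as baseline; parallel SRB staining tracks overt cytotoxicity.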

Assay [2] can be described thus: BSK_LPS_PGE2: BioMAP Diversity Plus: LPS Assay for Prostaglandin E2 (PGE2) Biomarker Activity (AID 2283082).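 For AC50: secreted prostaglandin E2 measured by ELISA in LPS-stimulated co-culture.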 The following applies: primary human HUVEC with PBMC; actives raise or lower the signal. An outline of the steps:
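HUVEC plus PBMC co-culture stimulated with LPS; secreted PGE2 quantified by ELISA 24 h after chemical dosing. Activity fitted bidirectionally against DMSO as negative control and baseline; parallel SRB total-protein staining served as cytotoxicity check.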

Read-out in assay [3]: Macrophage colony-stimulating factor (MCSF), CSF1 (gene 1435)
Put plainly: BSK_LPS_MCSF: BioMAP Diversity Plus: LPS Assay for Macrophage colony-stimulating factor (MCSF) Biomarker Activity (AID 2283083). The following applies: primary human HUVEC with PBMC; actives raise or lower the signal. The procedure, abridged:
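Bidirectional fitting against DMSO was applied to M-CSF levels read by ELISA at 24 h post-dose. The system pairs human umbilical vein endothelium with peripheral blood mononuclear cells; parallel SRB staining tracked cytotoxicity.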

Read-out in assay [4]: Tissue Factor, F3 (gene 2152)
Put plainly: BSK_LPS_TissueFactor: BioMAP Diversity Plus: LPS Assay for Tissue Factor Biomarker Activity (AID 2283084). Conditions: primary human HUVEC with PBMC; actives raise or lower the signal. The procedure, abridged:
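Compound was added to an endothelial cell/PBMC co-culture, and after 24 h tissue factor (CD142) was read by ELISA. Gain or loss of signal was fitted against a DMSO baseline, and parallel SRB staining (560 nm) tracked overt cytotoxicity.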

Read-out in assay [5]: Tumor necrosis factor (Homo sapiens) (UniProt P01375)
Put plainly: BSK_LPS_TNFa: BioMAP Diversity Plus: LPS Assay for Tumour Necrosis Factor alpha (TNFa) Biomarker Activity (AID 2283085). Conditions: primary human HUVEC with PBMC; actives raise or lower the signal. An outline of the steps: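 Human umbilical vein endothelial cells co-cultured with PBMC were exposed to test chemical and TNFa measured by ELISA 24 h after dosing. Bidirectional curve fitting was done relative to DMSO as negative control and baseline.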

Read-out in assay [6]: Vascular cell adhesion molecule 1 (VCAM1), VCAM1 (gene 7412)
The experiment in a line: BSK_LPS_VCAM1: BioMAP Diversity Plus: LPS Assay for Vascular cell adhesion molecule 1 (VCAM1) Biomarker Activity (AID 2283086). Conditions: primary human HUVEC with PBMC; actives raise or lower the signal. The procedure, abridged: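 Human umbilical vein endothelial cells co-cultured with peripheral blood mononuclear cells under LPS stimulation were exposed to test chemical for 24 h. VCAM-1 levels were then measured by ELISA, with bidirectional curve fitting relative to DMSO as negative control and baseline.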

Read-out in another assay: CD38, CD38 (gene 952)
The experiment in a line: BSK_SAg_CD38: BioMAP Diversity Plus: SAg Assay for CD38 Biomarker Activity (AID 2283087). Conditions: primary human HUVEC with PBMC; actives raise or lower the signal. The procedure, abridged:
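Fluorescence ELISA of cell-surface CD38 served as the read-out, with either increase or decrease fitted against DMSO controls. Cells were a human umbilical vein endothelium plus PBMC co-culture under SEB/TSST-1 stimulation, measured 24 h after dosing.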

Read-out in another assay: CD40, CD40 (gene 958)
The experiment in a line: BSK_SAg_CD40: BioMAP Diversity Plus: SAg Assay for CD40 Biomarker Activity (AID 2283088). Conditions: primary human HUVEC with PBMC; actives raise or lower the signal. An outline of the steps:
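CD40 is measured by fluorescence ELISA in an endothelial/PBMC primary human co-culture at 24 h post-dose. Fitting is bidirectional, DMSO baseline. Parallel SRB staining (560 nm) flags cytotoxicity.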

Read-out in another assay: CD69, CD69 (gene 969)
Put plainly: BSK_SAg_CD69: BioMAP Diversity Plus: SAg Assay for CD69 Biomarker Activity (AID 2283089).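 For AC50: cell surface CD69 protein quantified by ELISA with fluorescence detection.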 The following applies: primary human HUVEC with PBMC; actives raise or lower the signal. The procedure, abridged: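 Primary human vascular co-culture (umbilical vein endothelium with peripheral blood mononuclear cells) exposed to test chemical for 24 h. CD69 levels quantified by fluorescence ELISA; DMSO served as negative control for bidirectional fitting.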

Read-out in assay [7]: Monocyte Chemoattractant Protein-1 (MCP1), CCL2 (gene 6347)
Put plainly: BSK_SAg_MCP1: BioMAP Diversity Plus: SAg Assay for Monocyte Chemoattractant Protein-1 (MCP1) Biomarker Activity (AID 2283090). The following applies: primary human HUVEC with PBMC; actives raise or lower the signal. The procedure, abridged: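 MCP-1 levels in the endothelial–PBMC SAg co-culture were quantified by ELISA at 24 h post-dosing; both increases and decreases versus DMSO scored. Cytotoxicity monitored by SRB total protein in parallel cultures.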

Read-out in assay [8]: E-selectin (Homo sapiens) (UniProt P16581)
Put plainly: BSK_SAg_Eselectin: BioMAP Diversity Plus: SAg Assay for Eselectin Biomarker Activity (AID 2283091). Conditions: primary human HUVEC with PBMC; actives raise or lower the signal. The procedure, abridged:
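Cell-surface E-selectin is read by ELISA at 24 h in the SAg co-culture of HUVEC and PBMC. Curves are fitted in both directions relative to DMSO. Parallel SRB total-protein staining tracks overt toxicity.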

Read-out in assay [9]: Monokine induced gamma interferon (MIG), CXCL9 (gene 4283)
The experiment in a line: BSK_SAg_MIG: BioMAP Diversity Plus: SAg Assay for Monokine induced gamma interferon (MIG) Biomarker Activity (AID 2283092). Conditions: primary human HUVEC with PBMC; actives raise or lower the signal. An outline of the steps:
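Endothelial cells and PBMC were co-cultured, exposed to test chemicals, and sampled 24 h later. MIG was measured by ELISA, and responses were fitted in both directions relative to DMSO.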

The nature of assay [10]: BSK_SAg_PBMCCytotoxicity: PBMC Cytotoxicity Assessment in the BioMAP Diversity Plus: SAg Assay (AID 2283093).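 For AC50: PBMC superantigen activated with SEB plus TSST-1 one hour after compound addition.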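 Note: PBMC viability measured as Alamar Blue reduction fluorescence at 546/580 nm; fitted both ways against DMSO so a hit may be loss or gain of signal.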 The following applies: primary human HUVEC with PBMC. The procedure, abridged: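 Compound added to 75,000 PBMC/well for 1 h; SEB and TSST-1 then added at 20 ng/mL final each; 90 h incubation; Alamar Blue 6 h; read 546/580 nm ex/em. Activity fitted bidirectionally relative to DMSO baseline.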

Read-out in assay [11]: Interleukin-8 (IL8), CXCL8 (gene 3576)
Put plainly: BSK_SAg_IL8: BioMAP Diversity Plus: SAg Assay for Interleukin-8 (IL8) Biomarker Activity (AID 2283094). Conditions: primary human HUVEC with PBMC; actives raise or lower the signal. An outline of the steps:
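Human umbilical vein endothelial cells co-cultured with peripheral blood mononuclear cells; IL-8 measured by ELISA 24 h after chemical dosing. Bidirectional concentration-response fitting used DMSO as negative control and activity baseline.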

The nature of assay [12]: BSK_SAg_Proliferation: Cell Proliferation Assessment in the BioMAP Diversity Plus: SAg Assay (AID 2283095).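 Note: relative cell number as total protein by SRB absorbance in sub-confluent culture.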 Conditions: primary human HUVEC with PBMC. The procedure, abridged:
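Human umbilical vein endothelial cells co-cultured with peripheral blood mononuclear cells; total protein measured by sulforhodamine B staining (0.1% SRB after 10% TCA fixation), absorbance at 560 nm, at 96 h. Bidirectional fit against DMSO baseline.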

Assay [13] in a line: BSK_SAg_SRB: Viability Assessment in the BioMAP Diversity Plus: SAg Assay (AID 2283096).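 Note: cells read one day after compound addition; hits may be either gain or loss of signal compared with DMSO.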 Conditions: primary human HUVEC with PBMC. The procedure, abridged:
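Total protein by sulforhodamine B staining, 24 h after dosing, in HUVEC–PBMC co-culture; DMSO-referenced bidirectional fitting.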

A structure can be active in one record and inactive in another. The source made the active and inactive calls. Rule for the calls: active = hit-call score of the fitted dose curve at least 0.9, where 1 is the maximum; inactive = score below 0.9.

Sequence of Tumor necrosis factor (Homo sapiens) (P01375 whole entry, looked up): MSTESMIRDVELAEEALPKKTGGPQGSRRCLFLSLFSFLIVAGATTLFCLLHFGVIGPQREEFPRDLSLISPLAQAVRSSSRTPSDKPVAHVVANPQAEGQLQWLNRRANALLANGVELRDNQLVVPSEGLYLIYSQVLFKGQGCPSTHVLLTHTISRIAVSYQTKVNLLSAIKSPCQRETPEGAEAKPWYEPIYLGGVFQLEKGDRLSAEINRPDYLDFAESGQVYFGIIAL
Sequence of E-selectin (Homo sapiens) (P16581 whole entry, looked up): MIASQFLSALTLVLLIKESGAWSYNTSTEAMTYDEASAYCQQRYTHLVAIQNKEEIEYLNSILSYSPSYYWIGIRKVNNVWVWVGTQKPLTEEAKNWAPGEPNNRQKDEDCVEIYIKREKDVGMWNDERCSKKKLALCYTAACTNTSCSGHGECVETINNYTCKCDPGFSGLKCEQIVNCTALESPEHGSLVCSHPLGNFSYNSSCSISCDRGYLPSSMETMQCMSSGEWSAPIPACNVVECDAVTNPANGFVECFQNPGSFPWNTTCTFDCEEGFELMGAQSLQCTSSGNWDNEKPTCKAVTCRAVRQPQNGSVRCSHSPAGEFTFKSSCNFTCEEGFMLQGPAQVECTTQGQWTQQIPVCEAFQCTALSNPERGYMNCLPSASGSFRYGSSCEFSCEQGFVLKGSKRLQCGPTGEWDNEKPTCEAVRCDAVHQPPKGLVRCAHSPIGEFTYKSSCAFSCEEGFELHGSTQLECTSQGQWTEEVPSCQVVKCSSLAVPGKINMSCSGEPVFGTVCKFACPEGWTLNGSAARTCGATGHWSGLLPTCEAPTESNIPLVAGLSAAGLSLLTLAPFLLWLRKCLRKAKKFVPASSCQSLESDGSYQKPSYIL

Regarding `C=C[Si](OCC)(OCC)OCC`, the result in assay [1], in [2], in assay [3], in assay [4], in assay [5] and in [6] was inactive. The outcome in the assay with CD38, CD38 (gene 952) is “inactive”; with CD40, CD40 (gene 958), “inactive”; with CD69, CD69 (gene 969), “inactive”; in [7], “inactive”; in assay [8], “inactive”; in assay [9] it was “inactive”. The outcome in [10], in [11], in [12] and in [13] was inactive.
Turning to `CC(=O)Nc1ccccc1O`, the outcome in [1], in [2], in assay [3], in assay [4], in assay [5] and in assay [6] was inactive. For the same molecule, the outcome in the assay with CD38, CD38 (gene 952) is “inactive”; with CD40, CD40 (gene 958), “inactive”; with CD69, CD69 (gene 969) it was “inactive”; in assay [7], “inactive”; in assay [8], “inactive”; in [9] it was “inactive”. Besides, the result in assay [10], in assay [11], in [12] and in assay [13] was inactive.
Turning to `CCCCCCCCC=O`, the outcome in [1], in assay [2], in [3], in [4], in assay [5] and in assay [6] was inactive. Further, the outcome is “inactive” with CD38, CD38 (gene 952); “inactive” with CD40, CD40 (gene 958); “inactive” with CD69, CD69 (gene 969); “inactive” in assay [7]; “inactive” in assay [8]; “inactive” in [9]. The result in [10], in [11] and in assay [13] was inactive.
The term AC50 denotes the midpoint of the concentration-response curve, whichever way the signal moves. On to `C#C[C@]1(O)CC[C@H]2[C@@H]3CCC4=Cc5oncc5C[C@]4(C)[C@H]3CC[C@@]21C`, for which the outcome in [1] was “inactive”; in [3] it was “inactive”; in assay [4], “inactive”; in [5], “inactive”; in [6] it was “inactive”; with CD38, CD38 (gene 952), “inactive”. The outcome was “inactive” with CD40, CD40 (gene 958); “inactive” with CD69, CD69 (gene 969); “inactive” in assay [7]; “inactive” in assay [8]; “inactive” in [9]; “inactive” in [10]. In addition, the outcome in assay [11] and in [13] was inactive. Besides, the AC50 in assay [2] is 3.97 µM (active).
With `Cc1cc(C2(c3cc(C)c(O)cc3C)OS(=O)(=O)c3ccccc32)c(C)cc1O`, the result in assay [1], in assay [2], in [3], in [4], in assay [5] and in assay [6] was inactive. Also, the outcome with CD38, CD38 (gene 952) is “inactive”; with CD40, CD40 (gene 958) it was “inactive”; with CD69, CD69 (gene 969), “inactive”; in assay [7] it was “inactive”; in assay [8] it was “inactive”; in assay [9] it was “inactive”. Besides, the outcome in [10], in assay [11], in assay [12] and in assay [13] was inactive. Moreover, the AC50 in assay [10] was 27.3 µM (active).
`O=[N+]([O-])c1cc(C(F)(F)F)ccc1Cl`: the result in [1], in assay [2], in assay [3], in assay [4], in assay [5] and in assay [6] was inactive. Also, the outcome is “inactive” in the assay with CD38, CD38 (gene 952); “inactive” with CD40, CD40 (gene 958); “inactive” in the assay with CD69, CD69 (gene 969); “inactive” in [7]; “inactive” in assay [8]; “inactive” in assay [9]. In addition, the result in assay [10], in [11], in [12] and in [13] was inactive.
As for `O=C1CCCCCCCCCCCCCCO1`, the outcome is “inactive” in [1]; “inactive” in assay [3]; “inactive” in assay [4]; “inactive” in assay [5]; “inactive” in the assay with CD38, CD38 (gene 952); “inactive” with CD40, CD40 (gene 958). Further, the result in assay [7], in assay [8], in [9], in assay [11] and in assay [13] was inactive. The AC50 in assay [2] was 3.97 µM (active); in assay [6], 23.5 µM (active); in the assay with CD69, CD69 (gene 969), 20 µM (active); in assay [10] it was 11.7 µM (active); in assay [12], 10.3 µM (active).
